Measured values taken from PubChem BioAssay.
“And” between values parts separate entries of the source, which are not always exact repeats. Equal entries are not always repeated. For some of these results: Potency and affinity values are given separately. Some compounds were tested as several samples or in several runs, with calls that do not always agree. The source made the active and inactive calls. Entries that show only a call come without a potency. Unless noted, how the calls were made is not given here.

Columns and labels:
[1] = antimalarial activity against Dd2 strain (AID 2302;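 active means growth inhibition above 50% at the single 2 µM test dose, taken to imply half-maximal potency below 2 µM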); conditions: P. falciparum Dd2 in RBCs, LDH growth readout, 72 h; at 2 µM; stronger effect = higher value
[2] = HepG2 cytotoxicity, primary screen, cytotoxicity control for P. falciparum antimalarial project, cell-based, ATP luminescence (AID 2303;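 active means inhibition above 50%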); conditions: HepG2 viability, 24-48 h, at 10 µM, stronger effect = higher value
[3] = target: L-lactate dehydrogenase (Plasmodium falciparum (isolate CDC / Honduras)) (UniProt Q27743); assay: PfLDH activity inhibition – cell lysate, 3D7 strain, counter-screen for P. falciparum growth inhibition project (AID 2304); conditions: P. falciparum 3D7 crude extract, LDH APAD/NBT absorbance; at 2 µM; stronger effect = higher value
Chain of L-lactate dehydrogenase (Plasmodium falciparum (isolate CDC / Honduras)) (Q27743 whole entry, looked up): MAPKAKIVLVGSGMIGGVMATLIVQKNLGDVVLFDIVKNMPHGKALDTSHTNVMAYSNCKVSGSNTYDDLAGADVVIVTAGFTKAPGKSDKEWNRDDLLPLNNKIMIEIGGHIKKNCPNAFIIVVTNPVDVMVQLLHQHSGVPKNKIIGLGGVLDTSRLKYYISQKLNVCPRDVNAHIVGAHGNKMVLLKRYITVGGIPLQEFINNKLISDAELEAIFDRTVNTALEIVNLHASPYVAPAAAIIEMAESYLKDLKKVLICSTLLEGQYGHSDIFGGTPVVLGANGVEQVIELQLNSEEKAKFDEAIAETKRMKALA

[4] = inhibition of 3D7 malaria parasite growth – strain 3D7 (AID 2306); conditions: P. falciparum 3D7 erythrocytic growth, LDH absorbance, 72 h; at 2 µM; stronger effect = higher value
[5] = target: Calcium-dependent protein kinase 1 (Plasmodium falciparum (isolate 3D7)) (UniProt P62344); assay: PfCDPK1 kinase inhibitors, biochemical, TCAMS library (AID 1159585; cut-off not given, nearly all actives have IC50 up to about 0.98 µM;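 further: inhibitors leave more ATP so luminescence rises with inhibition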); conditions: recombinant PfCDPK1, Kinase-Glo ATP depletion luminescence
Chain of Calcium-dependent protein kinase 1 (Plasmodium falciparum (isolate 3D7)) (P62344 whole entry, looked up): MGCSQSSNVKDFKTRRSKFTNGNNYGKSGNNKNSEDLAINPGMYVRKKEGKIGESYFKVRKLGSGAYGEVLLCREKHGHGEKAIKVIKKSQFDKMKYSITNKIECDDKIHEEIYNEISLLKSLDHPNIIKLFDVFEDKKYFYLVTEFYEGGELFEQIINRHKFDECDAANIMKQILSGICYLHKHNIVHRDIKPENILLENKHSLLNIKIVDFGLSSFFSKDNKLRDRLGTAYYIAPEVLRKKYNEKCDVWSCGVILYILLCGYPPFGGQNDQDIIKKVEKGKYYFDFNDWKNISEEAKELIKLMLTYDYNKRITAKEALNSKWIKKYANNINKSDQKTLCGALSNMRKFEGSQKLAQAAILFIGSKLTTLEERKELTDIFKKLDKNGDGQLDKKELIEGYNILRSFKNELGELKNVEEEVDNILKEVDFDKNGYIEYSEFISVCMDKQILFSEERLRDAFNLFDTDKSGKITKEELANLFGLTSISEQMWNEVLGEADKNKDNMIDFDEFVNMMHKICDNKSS

[6] = target: Plasmodium falciparum protein kinase 6 (PK6, PF3D7_1337100) (UniProt Q8IDW1); assay: PfPK6 kinase inhibitors, biochemical, TCAMS library (AID 1159586); conditions: recombinant PfPK6, Kinase-Glo ATP depletion luminescence
Chain of Plasmodium falciparum protein kinase 6 (PK6, PF3D7_1337100) (Q8IDW1 1-305): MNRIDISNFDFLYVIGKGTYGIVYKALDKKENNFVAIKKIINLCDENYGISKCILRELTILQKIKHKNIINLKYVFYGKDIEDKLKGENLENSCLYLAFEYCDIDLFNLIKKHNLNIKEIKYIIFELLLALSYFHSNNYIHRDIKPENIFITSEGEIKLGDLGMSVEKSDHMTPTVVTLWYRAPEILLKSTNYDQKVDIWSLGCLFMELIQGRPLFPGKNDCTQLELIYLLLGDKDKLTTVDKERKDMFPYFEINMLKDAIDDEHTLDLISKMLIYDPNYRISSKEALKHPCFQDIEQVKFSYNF

[7] = target: Protein kinase 7 (PK7), Plasmodium falciparum 3D7 (PF3D7_0213400) (UniProt Q7YTF7); assay: inhibition of Plasmodium PK7 catalytic activity – biochemical, TCAMS antimalarial set, Kinase-Glo luminescence (AID 1159587); conditions: recombinant PfPK7, Kinase-Glo ATP depletion luminescence
Chain of Protein kinase 7 (PK7), Plasmodium falciparum 3D7 (PF3D7_0213400) (Q7YTF7 1-343): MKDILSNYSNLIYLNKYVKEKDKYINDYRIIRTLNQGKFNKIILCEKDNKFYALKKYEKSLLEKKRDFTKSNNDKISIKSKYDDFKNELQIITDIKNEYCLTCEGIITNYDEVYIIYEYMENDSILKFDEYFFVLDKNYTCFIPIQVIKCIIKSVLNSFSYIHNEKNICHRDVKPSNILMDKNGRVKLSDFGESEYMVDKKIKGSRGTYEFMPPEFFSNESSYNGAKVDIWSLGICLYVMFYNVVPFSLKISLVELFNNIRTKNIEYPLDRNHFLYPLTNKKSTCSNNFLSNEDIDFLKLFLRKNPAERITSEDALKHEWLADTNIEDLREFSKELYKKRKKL

[8] = target: Calcium-dependent protein kinase 4 (Plasmodium falciparum (isolate 3D7)) (UniProt Q8IBS5); assay: PfCDPK4 kinase inhibitors, biochemical, TCAMS library (AID 1159588; cut-off not given, nearly all actives have IC50 up to about 0.91 µM); conditions: recombinant PfCDPK4, Kinase-Glo ATP depletion luminescence
Chain of Calcium-dependent protein kinase 4 (Plasmodium falciparum (isolate 3D7)) (Q8IBS5 whole entry, looked up): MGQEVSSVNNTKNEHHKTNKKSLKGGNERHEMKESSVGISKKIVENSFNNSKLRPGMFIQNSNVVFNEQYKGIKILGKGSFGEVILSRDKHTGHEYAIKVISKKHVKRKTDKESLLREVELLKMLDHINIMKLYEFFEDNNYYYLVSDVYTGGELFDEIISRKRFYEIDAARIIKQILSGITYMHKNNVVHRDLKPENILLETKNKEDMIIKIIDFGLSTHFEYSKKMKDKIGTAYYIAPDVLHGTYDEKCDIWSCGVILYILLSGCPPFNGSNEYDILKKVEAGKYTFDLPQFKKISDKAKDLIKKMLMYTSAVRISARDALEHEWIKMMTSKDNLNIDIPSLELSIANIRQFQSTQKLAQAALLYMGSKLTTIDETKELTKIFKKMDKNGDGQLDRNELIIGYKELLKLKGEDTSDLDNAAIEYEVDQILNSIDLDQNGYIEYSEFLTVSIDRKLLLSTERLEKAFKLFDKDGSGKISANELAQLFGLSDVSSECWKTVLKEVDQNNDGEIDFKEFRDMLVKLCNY

| Structure (SMILES) | growth inhibition [1] | inhibition [2] | inhibition [3] | growth inhibition [4] | outcome [5] | outcome [6] | outcome [7] | outcome [8] |
| --- | --- | --- | --- | --- | --- | --- | --- | --- |
| COc1ccc(CN(C)CCCSc2ccc(NC(=O)c3cccc4c(=O)cc(-c5ccccc5)[nH]c34)cc2)cc1OC | 94% (active) | 15% (inactive) | -6% (inactive) | 93% (active) | inactive | inactive | inactive | inactive |
| CCCCCCCCNc1c2ccc(Cl)cc2nc2ccc(OC)cc12 | 96% (active) | 11% (inactive) | -3% (inactive) | 89% (active) | inactive | inactive | inactive | inactive |
| Oc1ccc(OCc2ccccn2)cc1 | 0% (inactive) | 5% (inactive) | 2% (inactive) | 98% (active) | inactive | inactive | inactive | inactive |
| COc1ccc(Cl)cc1N1CCN(CCCNC(=O)c2ccc(-c3nc4cc5ccccc5cc4[nH]3)c(F)c2)CC1 | 62% (active) | 12% (inactive) | -3% (inactive) | 99% (active) | inactive | inactive | inactive | inactive |
| O=C(Nc1ccncc1)c1cn(-c2ccccc2)nc1-c1cccs1 | 10% (inactive) | 7% (inactive) | 4% (inactive) | 98% (active) | inactive | inactive | inactive | inactive |
| O=C(NCCCCN1CCC(c2ccc(OC(F)(F)F)cc2)CC1)c1ccc(NC(=O)c2ccc(Cl)cc2)cc1 | 98% (active) | 24% (inactive) | -3% (inactive) | 99% (active) | inactive | inactive | inactive | inactive |
| O=C(NC(Nc1ccc([N+](=O)[O-])cc1)C(Cl)(Cl)Cl)c1cccc(Cl)c1 (stereo not given) | 17% (inactive) | -2% (inactive) | 0% (inactive) | 92% (active) | inactive | inactive | inactive | inactive |
| c1ccc(Oc2cccc(Nc3ccnc4ccccc34)c2)cc1 | 14% (inactive) | 48% (inactive) | 6% (inactive) | 95% (active) | inactive | inactive | inactive | inactive |
| Fc1ccccc1COc1ccc(Nc2ncnc3ccc(I)cc23)cc1Cl | 37% (inactive) | 17% (inactive) | -4% (inactive) | 90% (active) | inactive | inactive | inactive | inactive |
| CC(CNC(=O)c1cc2c(Cl)cc(Cl)cc2[nH]1)CNc1cc(=O)c2ccccc2[nH]1 (stereo not given) | 11% (inactive) | 11% (inactive) | 5% (inactive) | 97% (active) | inactive | inactive | inactive | inactive |
| CCc1cn2c3c(cc(C(=O)N[C@@H](Cc4cc(F)cc(F)c4)[C@H](O)CNC4CC4)cc13)N(C)S(=O)(=O)CC2 | 99% (active) | 3% (inactive) | 0% (inactive) | 100% (active) | inactive | inactive | inactive | inactive |
| COc1ccc(-c2cc(C(=O)N[C@@H](CC3CCCCC3)C(=O)NCCN3CCCCC3)ccc2O)cc1 | 72% (active) | 3% (inactive) | 0% (inactive) | 98% (active) | inactive | inactive | inactive | inactive |
| CN1CCC(C(=O)Nc2ccc(-c3cccc(-c4nc5ccc(C(F)(F)F)cc5[nH]4)c3)cc2)CC1 | 97% (active) | 28% (inactive) | 0% (inactive) | 100% (active) | inactive | inactive | inactive | inactive |
| O=c1cc(NCCCNCc2cc(F)cc(C(F)(F)F)c2)[nH]c2ccccc12 | 15% (inactive) | -6% (inactive) | 1% (inactive) | 92% (active) | inactive | inactive | inactive | inactive |
| COc1ccc(-n2ccnc2SCC(=O)Nc2cc(C)ccc2C)c(OC)c1 | 93% (active) | 2% (inactive) | -3% (inactive) | 94% (active) | inactive | inactive | inactive | inactive |
| O=C(Nc1ccccc1O)c1ccc(Oc2cccc(C(=O)Nc3ccccc3O)c2)cc1 | 70% (active) | 33% (inactive) | -1% (inactive) | 97% (active) | inactive | inactive | inactive | inactive |
| CC(C)CNCc1cccc(-c2ccc(CNC3CCN(Cc4ccccc4)CC3)cc2)c1 | 99% (active) | 44% (inactive) | 3% (inactive) | 100% (active) | inactive | inactive | inactive | inactive |
| O=C(Nc1ccc(Cn2ncc(N3CCCNCC3)c(Cl)c2=O)cc1)Nc1ccc(-c2ccccc2)cc1 | 41% (inactive) and 51% (active) | 12% (inactive) and 10% (inactive) | -2% (inactive) and 8% (inactive) | 93% (active) | inactive | inactive | inactive | inactive |

| Structure (SMILES) | growth inhibition [1] | inhibition [2] | inhibition [3] | growth inhibition [4] | outcome [5] | outcome [6] | outcome [7] | outcome [8] |
| --- | --- | --- | --- | --- | --- | --- | --- | --- |
| O=C(Cc1cnc[nH]1)Nc1ccc(-c2cccc(-c3nc4ccc(F)cc4[nH]3)c2)cc1 | 70% (active) | 28% (inactive) | 4% (inactive) | 100% (active) | inactive | inactive | inactive | inactive |
| CC(C)(C)NC(=O)COC(=O)c1c2c(nc3ccccc13)C(=Cc1ccc3c(c1)OCO3)CCC2 | 82% (active) | 7% (inactive) | -4% (inactive) | 90% (active) | inactive | inactive | inactive | inactive |
| O=C(NCCCCCN1CCC(c2c[nH]c3ccccc23)CC1)Nc1ccc(I)cc1 | -1% (inactive) | 51% (active) | 2% (inactive) | 100% (active) | inactive | inactive | inactive | inactive |
| CCOC(=O)C(C)(C)Oc1ccc(C(=C2CC(C)(C)CC(C)(C)C2)c2ccc(O)cc2)cc1 | 78% (active) | -3% (inactive) | 1% (inactive) | 92% (active) | inactive | inactive | inactive | inactive |
| CCC1CN2CCc3c([nH]c4ccccc34)[C@@H]2C[C@@H]1CC1NCCc2cc(OC)c(OC)cc21 (stereo not given in full) | 67% (active) and 83% (active) | 33% (inactive) and 26% (inactive) | 3% (inactive) and 1% (inactive) | 100% (active) | inactive | inactive | inactive | inactive |
| NC1=NC(c2ccccc2)(c2ccccc2)C(=O)N1C1CCCCC1 | 87% (active) | 13% (inactive) | 0% (inactive) | 100% (active) | inactive | inactive | inactive | inactive |
| Cc1ccc2nc(C)cc(NC(=O)Nc3ccc(N(C)C)cc3)c2c1 | 41% (inactive) | 12% (inactive) | -3% (inactive) | 100% (active) | inactive | inactive | inactive | inactive |
| CN1CCCN(Cc2ccc(-c3cccc(NC(=O)c4ccc(F)cc4)c3)cc2)CC1 | 8% (inactive) | 29% (inactive) | 1% (inactive) | 89% (active) | inactive | inactive | inactive | inactive |
| CCNc1cc(C(=O)N[C@@H](Cc2ccc(F)c(F)c2)[C@H](O)CNCc2cccc(OC)c2)cc(N2CCCCS2(=O)=O)c1 | 85% (active) | 4% (inactive) | -7% (inactive) | 99% (active) | inactive | inactive | inactive | inactive |
| CN(C)C(=O)C(CC(=O)NCc1ccccc1Cl)N(C)C (stereo not given) (tested in a mixture with another compound) | 2% (inactive) | 7% (inactive) | -3% (inactive) | 96% (active) | inactive | inactive | inactive | inactive |
| O=C(Nc1cccc(CN2CCN(Cc3ccc(O)cc3)CC2)c1)c1ccc(Cl)c(Cl)c1 | 95% (active) | 30% (inactive) | 2% (inactive) | 102% (active) | inactive | inactive | inactive | inactive |
| CC(C)(C)C1CCc2nc(N)nc(N)c2C1 (stereo not given) | 38% (inactive) | 69% (active) | 6% (inactive) | 94% (active) | inactive | inactive | inactive | inactive |
| CN1CCC(NCc2ccc(-c3ccc(S(=O)(=O)NC4CCC4)s3)cc2)CC1 | 31% (inactive) | 31% (inactive) | 1% (inactive) | 92% (active) | inactive | inactive | inactive | inactive |
| O=C(NC1CCCCC1)N(Cc1cccc(-c2ccc(CNC3CCCC3)cc2)c1)C1CCN(Cc2ccccc2)CC1 | 89% (active) | 37% (inactive) | -2% (inactive) | 98% (active) | inactive | inactive | inactive | inactive |
| COc1cc(F)c2ncc(Cl)c([C@H](O)CN3CCC(NCc4cc5c(cn4)OCCO5)CC3)c2c1 | 49% (inactive) | 10% (inactive) | 4% (inactive) | 102% (active) | inactive | inactive | inactive | inactive |
| O=C(Cn1cc(C=C2SC(=NC3CCCC3)N(C3CCCC3)C2=O)c2ccccc21)N1CCCC1 | 100% (active) | 5% (inactive) | -1% (inactive) | 100% (active) | inactive | inactive | inactive | inactive |
| O=C(/C=C/c1ccc(Cl)c(Cl)c1)NCCCCCN1CCC(NC(=O)Nc2ccccc2Cl)CC1 | 23% (inactive) | 56% (active) | 3% (inactive) | 102% (active) | inactive | inactive | inactive | inactive |
